# PubChem BioAssay (NCI)
# This is part of a sample that, as a whole, favours compounds with a hit. Of some 83,000 tested, about 20% had one in any assay.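 Activity criterion: percent growth below 10, measured after cells in 96-well plates were exposed to a single compound concentration for 48 hours.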 Activity calls are given as the source filed them.
# System: SR leukemia
# Test: NCI-60 one-dose screen, 48 h (100 = growth as untreated, 0 = no growth, -100 = all killed)
# Conditions: 10 µM unless noted
row,SMILES,growth
1,Cc1cc(C)n(CC(=O)Nc2ccc(-c3nc4ccccc4s3)cc2)n1,99.4% (inactive)
2,CNS(=O)(=O)Nc1nccc(Cc2c(C)c3ccc(Oc4ncccn4)cc3oc2=O)c1F,58.3% (inactive)
3,C[C@@H](Oc1cc(-n2cnc3ccc(CN4CCN(C)CC4)cc32)sc1C(N)=O)c1ccccc1C(F)(F)F,-19.6% (active)
4,COc1ccc(Cl)c(Nc2nc3ccccc3nc2NS(=O)(=O)c2cccc(NC(=O)C(C)(C)N)c2)c1,54.9% (inactive)
5,COc1ccc(-c2ccc3c(N4CCOC[C@@H]4C)nc(N4CCOC[C@@H]4C)nc3n2)cc1CO,9% (active)
6,O=C(Nc1cccc(Cl)c1)Nc1ncc(CCNc2ncnc3ccsc23)s1,19.3% (inactive)
7,C#Cc1cccc(Nc2ncnc3cc(OCCOC)c(OCCOC)cc23)c1,51.3% (inactive)
8,O=C(Nc1ccc(Nc2ncnc3sc4c(c23)CCOC4)cc1)Nc1ccc(Cl)c(C(F)(F)F)c1,83% (inactive)
9,CCCCN1C(=O)c2cccc3c(-c4ccc5c(c4)ncn5C4CCCCC4)ccc(c23)C1=O,91.1% (inactive)
10,COc1cc(Nc2c(C#N)cnc3cc(OCCCN4CCN(C)CC4)c(OC)cc23)c(Cl)cc1Cl,31.5% (inactive)
11,COc1ncc(-c2ccc3nccc(-c4ccnnc4)c3c2)cc1NS(=O)(=O)c1ccc(F)cc1F,-16.9% (active)
12,C/C(=C(/c1ccc(Cl)cc1)c1ccc(OCCN2CCCC2)cc1)c1ccccc1,7.27% (active)
13,COc1cc(OC)c(/C=C/S(=O)(=O)Cc2ccc(OC)c(NCC(=O)O)c2)c(OC)c1,10.7% (inactive)
14,Nc1ncnc2c1ccn2-c1cccc(NC(=O)c2ccc(N3CCOCC3)c(C(F)(F)F)c2)c1,51.8% (inactive)
15,C/C=C/C=N/NC(=S)Nc1ccccc1,83.4% (inactive)
16,C=CC(=O)Nc1cc(Nc2nccc(-c3cn(C)c4ccccc34)n2)c(OC)cc1N(C)CCN(C)C,-24% (active)
17,C[C@@H](NC(=O)c1ncnc(N)c1Cl)c1ncc(C(=O)Nc2cc(C(F)(F)F)c(Cl)cn2)s1,57.5% (inactive)
18,COc1cc2c(Oc3ccc4[nH]c(C)cc4c3F)ncnc2cc1OCCCN1CCCC1,84.3% (inactive)
19,NC[C@@](O)(c1ccc(Cl)cc1)c1ccc(-c2cn[nH]c2)cc1,0.545% (active)
20,Cc1cc(O)cc(-c2c(-c3ccnc(-c4cccnc4)c3)cnn2C)c1,42.2% (inactive)

row,SMILES,growth
1,CS(=O)(=O)N1CCN(Cc2cc3nc(-c4cccc5[nH]ncc45)nc(N4CCOCC4)c3s2)CC1,18.6% (inactive)
2,CN[C@@H]1C[C@H]2O[C@@](C)([C@@H]1OC)n1c3ccccc3c3c4c(c5c6ccccc6n2c5c31)C(=O)N[C@H]4O,1.68% (active)
3,O=c1[nH]ccc2c(S(=O)(=O)N3CCCNCC3)cccc12,83.3% (inactive)
4,CCN(CCCOc1ccc2c(Nc3cc(CC(=O)Nc4cccc(F)c4)[nH]n3)ncnc2c1)CCOP(=O)(O)O,36.3% (inactive)
5,Cn1cc(-c2cnn3c(N)c(Br)c([C@@H]4CCCNC4)nc23)cn1,4.1% (active)
6,C[C@@H](Nc1cc(F)cc(F)c1)c1cc(C(=O)N(C)C)cc2c(=O)cc(N3CCOCC3)oc12,53.5% (inactive)
7,COc1ccc2c(CCCc3ccc(Cl)cc3Cl)c3[n+](cc2c1OC)CCc1cc2c(cc1-3)OCO2,-38.6% (active)
8,Cn1c(=O)c(F)c(Nc2ccc(I)cc2F)c2c(=O)n(C[C@@H](O)CO)cnc21,52.4% (inactive)
9,CC(C)(C)c1cnc(CSc2cnc(NC(=O)C3CCNCC3)s2)o1,0.401% (active)
10,NC1(C(=O)N[C@@H](CCO)c2ccc(Cl)cc2)CCN(c2ncnc3[nH]ccc23)CC1,23.7% (inactive)
11,COC(=O)c1ccc2c(C(=Nc3ccc(N(C)C(=O)CN4CCN(C)CC4)cc3)c3ccccc3)c(O)[nH]c2c1,6.5% (active)
12,CS(=O)(=O)CCNCc1ccc(-c2ccc3ncnc(Nc4ccc(OCc5cccc(F)c5)c(Cl)c4)c3c2)o1,3.31% (active)
13,C1=C\COCc2cc(ccc2OCCN2CCCC2)Nc2nccc(n2)-c2cccc(c2)COC/1,-8.75% (active)
14,O=C(Nc1cn[nH]c1-c1nc2ccc(CN3CCOCC3)cc2[nH]1)NC1CC1,-11.9% (active)
15,Cc1cc2c(-c3nc4ccccn4c3N)c(O)c(O)cc2c(O)c1-c1c(C)cc2c(-c3nc4ccccn4c3N)c(O)c(O)cc2c1O,26.9% (inactive)
16,Cc1csc(-c2nnc(Nc3ccc(Oc4ncccc4-c4ccnc(N)n4)cc3)c3ccccc23)c1,3.4% (active)
17,CC(C)CC(=O)Nc1n[nH]c2c1CN(C(=O)C1CCN(C)CC1)C2(C)C,2.42% (active)
18,Cc1ccccc1N1C(c2ccccc2)=NNC12C=CC(=O)C=C2Cl (centres undefined),90.6% (inactive)
19,C=CCn1c(=O)c2cnc(Nc3ccc(N4CCN(C)CC4)cc3)nc2n1-c1cccc(C(C)(C)O)n1,4.58% (active)
